Source: ChEMBL document CHEMBL1961873, “Compounds: GSK PKIS; Assays: Nanosyn kinase panel” (2012)

Columns and labels:
[1] = target: Calcium/calmodulin-dependent protein kinase type II subunit alpha (Homo sapiens) (UniProt Q9UQM7); details: at 1 µM;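 also: reported value is a mean percent inhibition of CAMK2A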
[2] = target: Calcium/calmodulin-dependent protein kinase type II subunit delta (Homo sapiens) (UniProt Q13557); details: at 0.1 µM
[3] = target: Calcium/calmodulin-dependent protein kinase type II subunit delta (Homo sapiens) (UniProt Q13557); details: at 1 µM
[4] = target: T1, Calcium/calmodulin-dependent protein kinase type IV (Homo sapiens) (UniProt Q16566); details: at 0.1 µM
T1 sequence (whole entry): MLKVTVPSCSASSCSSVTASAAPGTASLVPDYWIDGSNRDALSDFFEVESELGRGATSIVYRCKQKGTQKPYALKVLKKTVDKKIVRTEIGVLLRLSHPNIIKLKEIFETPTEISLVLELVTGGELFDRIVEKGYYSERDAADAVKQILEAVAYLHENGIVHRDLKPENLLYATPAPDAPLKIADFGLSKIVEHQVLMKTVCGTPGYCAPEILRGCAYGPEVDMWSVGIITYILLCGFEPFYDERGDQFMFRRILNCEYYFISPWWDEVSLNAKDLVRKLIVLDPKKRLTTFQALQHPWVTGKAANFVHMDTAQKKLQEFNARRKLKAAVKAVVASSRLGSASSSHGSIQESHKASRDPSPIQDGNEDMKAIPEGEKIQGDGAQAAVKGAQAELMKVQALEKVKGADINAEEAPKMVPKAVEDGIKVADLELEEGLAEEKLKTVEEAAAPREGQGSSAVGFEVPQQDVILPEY

[5] = target: T1, Calcium/calmodulin-dependent protein kinase type IV (Homo sapiens); details: at 1 µM
[6] = target: T2, Serine/threonine-protein kinase Chk1 (Homo sapiens) (UniProt O14757); details: at 0.1 µM
T2 sequence (whole entry): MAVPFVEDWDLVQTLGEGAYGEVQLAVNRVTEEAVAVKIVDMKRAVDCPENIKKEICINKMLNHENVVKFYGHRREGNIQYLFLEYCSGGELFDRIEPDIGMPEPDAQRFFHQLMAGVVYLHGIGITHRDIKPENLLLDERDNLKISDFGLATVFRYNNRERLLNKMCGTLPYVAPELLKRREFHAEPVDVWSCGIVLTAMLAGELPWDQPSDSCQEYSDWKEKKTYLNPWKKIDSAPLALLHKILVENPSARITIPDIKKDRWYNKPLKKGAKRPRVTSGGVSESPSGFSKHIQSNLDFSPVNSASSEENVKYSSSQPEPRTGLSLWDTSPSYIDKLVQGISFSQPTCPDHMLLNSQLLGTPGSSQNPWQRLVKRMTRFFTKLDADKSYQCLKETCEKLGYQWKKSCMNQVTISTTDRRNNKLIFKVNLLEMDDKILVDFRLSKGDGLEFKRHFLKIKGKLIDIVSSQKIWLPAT

[7] = target: T2, Serine/threonine-protein kinase Chk1 (Homo sapiens); details: at 1 µM
[8] = target: Serine/threonine-protein kinase Chk2 (Homo sapiens) (UniProt O96017); details: at 0.1 µM
Serine/threonine-protein kinase Chk2 (Homo sapiens), sequence (O96017 whole entry): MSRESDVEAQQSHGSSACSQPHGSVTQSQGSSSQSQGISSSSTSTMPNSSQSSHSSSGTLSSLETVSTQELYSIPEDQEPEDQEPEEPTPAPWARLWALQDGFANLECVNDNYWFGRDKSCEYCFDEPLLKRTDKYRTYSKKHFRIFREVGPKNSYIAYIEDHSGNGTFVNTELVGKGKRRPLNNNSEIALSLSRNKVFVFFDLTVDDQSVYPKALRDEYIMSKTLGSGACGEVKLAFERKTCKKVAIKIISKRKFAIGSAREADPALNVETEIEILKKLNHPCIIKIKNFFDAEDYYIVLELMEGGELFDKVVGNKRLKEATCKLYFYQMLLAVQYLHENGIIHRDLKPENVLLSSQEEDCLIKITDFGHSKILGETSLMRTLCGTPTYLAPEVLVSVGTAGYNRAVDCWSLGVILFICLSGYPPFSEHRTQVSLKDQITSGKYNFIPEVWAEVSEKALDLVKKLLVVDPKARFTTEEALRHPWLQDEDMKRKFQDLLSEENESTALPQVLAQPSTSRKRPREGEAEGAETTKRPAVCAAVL

[9] = target: Serine/threonine-protein kinase Chk2 (Homo sapiens) (UniProt O96017); details: at 1 µM
[10] = target: Death-associated protein kinase 1 (Homo sapiens) (UniProt P53355); details: at 0.1 µM
Death-associated protein kinase 1 (Homo sapiens), sequence (P53355 whole entry, looked up): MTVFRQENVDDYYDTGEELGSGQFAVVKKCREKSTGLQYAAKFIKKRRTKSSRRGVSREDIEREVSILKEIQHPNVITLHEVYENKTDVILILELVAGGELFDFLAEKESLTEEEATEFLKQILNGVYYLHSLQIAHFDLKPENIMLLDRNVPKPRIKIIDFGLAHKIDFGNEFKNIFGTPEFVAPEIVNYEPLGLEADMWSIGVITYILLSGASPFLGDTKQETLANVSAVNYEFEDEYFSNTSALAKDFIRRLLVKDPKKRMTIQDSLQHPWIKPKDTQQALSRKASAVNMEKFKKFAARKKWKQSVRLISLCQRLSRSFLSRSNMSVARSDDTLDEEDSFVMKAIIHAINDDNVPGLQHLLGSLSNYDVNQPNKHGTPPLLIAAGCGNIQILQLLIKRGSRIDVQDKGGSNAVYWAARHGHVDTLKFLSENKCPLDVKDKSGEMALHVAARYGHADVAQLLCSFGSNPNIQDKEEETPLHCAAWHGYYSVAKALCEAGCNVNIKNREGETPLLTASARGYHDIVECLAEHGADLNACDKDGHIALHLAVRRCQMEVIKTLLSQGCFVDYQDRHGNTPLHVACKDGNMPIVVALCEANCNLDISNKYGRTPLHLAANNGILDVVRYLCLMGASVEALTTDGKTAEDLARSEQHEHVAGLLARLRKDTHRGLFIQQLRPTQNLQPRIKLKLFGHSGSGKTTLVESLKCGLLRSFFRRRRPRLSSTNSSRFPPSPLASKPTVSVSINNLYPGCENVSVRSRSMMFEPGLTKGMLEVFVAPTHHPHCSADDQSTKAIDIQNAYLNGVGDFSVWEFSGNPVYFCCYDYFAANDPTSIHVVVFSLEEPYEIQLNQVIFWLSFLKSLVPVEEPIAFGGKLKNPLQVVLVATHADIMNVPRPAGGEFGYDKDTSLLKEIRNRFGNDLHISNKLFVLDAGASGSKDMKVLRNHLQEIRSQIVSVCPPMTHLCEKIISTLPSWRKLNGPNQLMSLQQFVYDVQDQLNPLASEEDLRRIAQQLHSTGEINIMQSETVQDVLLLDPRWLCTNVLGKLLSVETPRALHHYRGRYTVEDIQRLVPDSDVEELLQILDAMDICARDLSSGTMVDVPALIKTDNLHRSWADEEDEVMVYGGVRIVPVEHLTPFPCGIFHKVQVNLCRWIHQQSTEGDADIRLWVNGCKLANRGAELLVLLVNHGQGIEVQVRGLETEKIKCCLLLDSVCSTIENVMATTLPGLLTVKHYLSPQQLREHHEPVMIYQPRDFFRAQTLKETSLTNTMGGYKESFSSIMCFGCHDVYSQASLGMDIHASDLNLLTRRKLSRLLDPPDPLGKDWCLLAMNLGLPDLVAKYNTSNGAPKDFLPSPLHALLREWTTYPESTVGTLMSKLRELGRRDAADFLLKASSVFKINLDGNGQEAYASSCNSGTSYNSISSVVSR

[11] = target: Death-associated protein kinase 1 (Homo sapiens) (UniProt P53355); details: at 1 µM
[12] = target: T3, Serine/threonine-protein kinase DCLK2 (Homo sapiens) (UniProt Q8N568); details: at 0.1 µM
T3 sequence (whole entry): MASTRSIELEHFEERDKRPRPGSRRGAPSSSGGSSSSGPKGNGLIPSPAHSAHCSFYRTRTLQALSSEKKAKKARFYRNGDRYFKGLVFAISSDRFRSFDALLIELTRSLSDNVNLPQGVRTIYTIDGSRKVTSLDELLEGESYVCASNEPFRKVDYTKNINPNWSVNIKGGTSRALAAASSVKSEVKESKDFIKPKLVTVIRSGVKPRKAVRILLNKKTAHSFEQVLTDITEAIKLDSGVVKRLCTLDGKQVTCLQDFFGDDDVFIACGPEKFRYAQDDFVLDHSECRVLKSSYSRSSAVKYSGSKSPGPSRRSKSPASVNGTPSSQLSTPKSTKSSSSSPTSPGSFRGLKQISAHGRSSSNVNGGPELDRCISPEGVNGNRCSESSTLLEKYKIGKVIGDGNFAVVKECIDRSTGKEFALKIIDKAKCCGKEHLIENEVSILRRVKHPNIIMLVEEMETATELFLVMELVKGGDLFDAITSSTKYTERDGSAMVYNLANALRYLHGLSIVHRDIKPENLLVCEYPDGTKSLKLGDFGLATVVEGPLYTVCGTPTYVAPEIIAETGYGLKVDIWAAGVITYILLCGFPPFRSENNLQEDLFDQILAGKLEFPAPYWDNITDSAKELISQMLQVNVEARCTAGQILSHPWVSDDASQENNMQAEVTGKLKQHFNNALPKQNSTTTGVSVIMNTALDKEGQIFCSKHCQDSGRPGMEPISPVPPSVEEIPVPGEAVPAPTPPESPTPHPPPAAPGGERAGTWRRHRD

[13] = target: T3, Serine/threonine-protein kinase DCLK2 (Homo sapiens); details: at 1 µM
[14] = target: MAP kinase-activated protein kinase 2 (Homo sapiens) (UniProt P49137); details: at 0.1 µM
MAP kinase-activated protein kinase 2 (Homo sapiens), sequence (P49137 whole entry, looked up): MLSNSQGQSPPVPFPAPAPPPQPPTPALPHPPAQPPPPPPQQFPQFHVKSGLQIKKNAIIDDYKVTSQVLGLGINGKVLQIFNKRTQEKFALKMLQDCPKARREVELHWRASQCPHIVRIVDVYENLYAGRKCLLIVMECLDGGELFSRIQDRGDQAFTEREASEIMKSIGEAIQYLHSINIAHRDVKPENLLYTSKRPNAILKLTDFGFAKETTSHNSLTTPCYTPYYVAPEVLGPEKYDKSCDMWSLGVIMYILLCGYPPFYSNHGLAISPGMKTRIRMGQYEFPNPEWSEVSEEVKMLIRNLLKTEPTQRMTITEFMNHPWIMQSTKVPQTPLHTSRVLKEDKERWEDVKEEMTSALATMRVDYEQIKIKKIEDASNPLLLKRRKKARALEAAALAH

[15] = target: MAP kinase-activated protein kinase 2 (Homo sapiens) (UniProt P49137); details: at 1 µM
[16] = target: MAP kinase-activated protein kinase 3 (Homo sapiens) (UniProt Q16644); details: at 0.1 µM
[17] = target: MAP kinase-activated protein kinase 3 (Homo sapiens) (UniProt Q16644); details: at 1 µM
[18] = target: Serine/threonine-protein kinase MARK1 (Homo sapiens) (UniProt Q9P0L2); details: at 0.1 µM
Serine/threonine-protein kinase MARK1 (Homo sapiens), sequence (Q9P0L2 whole entry, looked up): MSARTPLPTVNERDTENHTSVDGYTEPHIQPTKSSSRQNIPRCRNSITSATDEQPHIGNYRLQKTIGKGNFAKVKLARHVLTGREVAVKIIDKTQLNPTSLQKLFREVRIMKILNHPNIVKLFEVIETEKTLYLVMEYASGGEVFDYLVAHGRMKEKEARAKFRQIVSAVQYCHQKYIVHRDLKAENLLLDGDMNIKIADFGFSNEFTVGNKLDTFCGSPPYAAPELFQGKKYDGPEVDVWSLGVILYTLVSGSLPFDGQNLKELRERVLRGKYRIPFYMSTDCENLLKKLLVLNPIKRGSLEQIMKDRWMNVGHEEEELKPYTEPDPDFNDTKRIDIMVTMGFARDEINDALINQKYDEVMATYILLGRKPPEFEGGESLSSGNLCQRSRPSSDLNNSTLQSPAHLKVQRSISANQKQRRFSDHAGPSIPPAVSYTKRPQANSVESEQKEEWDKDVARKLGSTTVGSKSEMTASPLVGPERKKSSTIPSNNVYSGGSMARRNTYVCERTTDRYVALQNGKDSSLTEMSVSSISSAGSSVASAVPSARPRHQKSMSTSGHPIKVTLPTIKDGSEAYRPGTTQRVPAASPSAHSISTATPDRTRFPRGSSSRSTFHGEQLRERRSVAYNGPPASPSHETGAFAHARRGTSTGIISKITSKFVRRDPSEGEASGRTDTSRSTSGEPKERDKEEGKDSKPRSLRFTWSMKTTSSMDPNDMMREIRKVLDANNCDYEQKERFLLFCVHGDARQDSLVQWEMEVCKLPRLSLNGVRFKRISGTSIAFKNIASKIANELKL

[19] = target: Serine/threonine-protein kinase MARK1 (Homo sapiens) (UniProt Q9P0L2); details: at 1 µM
[20] = target: MAP/microtubule affinity-regulating kinase 3 (Homo sapiens) (UniProt P27448); details: at 0.1 µM;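 also: mean percent inhibition of MARK3 kinase activity, measured within the GSK PKIS screening panel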
MAP/microtubule affinity-regulating kinase 3 (Homo sapiens), sequence (P27448 whole entry, looked up): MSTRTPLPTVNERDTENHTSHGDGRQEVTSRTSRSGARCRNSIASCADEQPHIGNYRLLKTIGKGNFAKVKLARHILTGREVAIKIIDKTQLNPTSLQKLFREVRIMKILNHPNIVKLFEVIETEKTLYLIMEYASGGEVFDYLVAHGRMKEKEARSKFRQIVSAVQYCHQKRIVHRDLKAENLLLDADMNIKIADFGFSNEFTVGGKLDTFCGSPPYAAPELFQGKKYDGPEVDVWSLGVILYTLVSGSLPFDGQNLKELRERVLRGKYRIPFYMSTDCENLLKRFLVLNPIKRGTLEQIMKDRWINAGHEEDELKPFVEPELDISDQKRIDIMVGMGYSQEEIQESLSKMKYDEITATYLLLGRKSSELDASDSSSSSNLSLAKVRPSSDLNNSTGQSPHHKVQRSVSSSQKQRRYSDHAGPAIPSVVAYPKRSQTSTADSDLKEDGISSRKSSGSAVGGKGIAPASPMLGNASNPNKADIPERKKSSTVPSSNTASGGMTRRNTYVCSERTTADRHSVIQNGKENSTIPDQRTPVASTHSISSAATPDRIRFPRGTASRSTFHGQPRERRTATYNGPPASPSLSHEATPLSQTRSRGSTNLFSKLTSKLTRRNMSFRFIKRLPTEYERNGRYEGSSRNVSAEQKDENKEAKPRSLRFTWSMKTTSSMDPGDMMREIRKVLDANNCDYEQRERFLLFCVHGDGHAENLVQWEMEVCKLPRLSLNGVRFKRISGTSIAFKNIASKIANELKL

Calcium/calmodulin-dependent protein kinase type II subunit delta (Homo sapiens), sequence (Q13557 whole entry): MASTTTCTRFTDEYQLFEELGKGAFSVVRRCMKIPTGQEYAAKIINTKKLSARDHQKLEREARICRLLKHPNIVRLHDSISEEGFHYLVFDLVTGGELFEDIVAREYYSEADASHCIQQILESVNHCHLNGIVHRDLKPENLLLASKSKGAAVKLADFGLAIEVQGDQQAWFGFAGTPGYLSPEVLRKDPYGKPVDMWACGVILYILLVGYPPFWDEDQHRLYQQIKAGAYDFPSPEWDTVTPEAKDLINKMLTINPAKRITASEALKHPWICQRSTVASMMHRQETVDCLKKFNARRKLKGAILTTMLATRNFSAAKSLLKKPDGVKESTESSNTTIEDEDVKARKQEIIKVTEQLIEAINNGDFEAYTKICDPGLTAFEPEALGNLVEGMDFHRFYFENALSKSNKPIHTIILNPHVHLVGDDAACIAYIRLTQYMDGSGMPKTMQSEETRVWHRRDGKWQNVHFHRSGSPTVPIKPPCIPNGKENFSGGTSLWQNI
Calcium/calmodulin-dependent protein kinase type II subunit alpha (Homo sapiens), sequence (Q9UQM7 whole entry): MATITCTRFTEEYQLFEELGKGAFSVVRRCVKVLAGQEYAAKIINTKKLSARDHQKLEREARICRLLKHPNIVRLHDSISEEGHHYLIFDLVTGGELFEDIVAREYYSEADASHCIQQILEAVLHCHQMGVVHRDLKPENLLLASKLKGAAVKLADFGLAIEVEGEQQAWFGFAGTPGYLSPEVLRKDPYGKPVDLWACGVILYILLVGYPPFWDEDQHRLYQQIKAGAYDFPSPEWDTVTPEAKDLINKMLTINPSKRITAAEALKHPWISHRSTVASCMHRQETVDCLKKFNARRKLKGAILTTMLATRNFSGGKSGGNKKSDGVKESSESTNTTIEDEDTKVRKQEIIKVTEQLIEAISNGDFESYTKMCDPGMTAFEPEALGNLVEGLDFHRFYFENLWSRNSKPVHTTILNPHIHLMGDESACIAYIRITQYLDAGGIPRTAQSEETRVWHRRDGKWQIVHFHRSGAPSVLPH

Row | Compound | inhibition [1] | inhibition [2] | inhibition [3] | inhibition [4] | inhibition [5] | inhibition [6] | inhibition [7] | inhibition [8] | inhibition [9] | inhibition [10] | inhibition [11] | inhibition [12] | inhibition [13] | inhibition [14] | inhibition [15] | inhibition [16] | inhibition [17] | inhibition [18] | inhibition [19] | inhibition [20]
1 | O=C1Nc2ccccc2/C1=C1\CCc2cc(O)ccc21 | 8.04% | 6.22% | 13% | 0.46% | -0.69% | -1.18% | 9.92% | 1.37% | 21.3% | -1.94% | -2.93% | 2.55% | 0.84% | -0.94% | -0.15% | -1.04% | -1.15% | 8.64% | 33.8% | 7.19%
2 | CNC(=O)c1cncc(/C=C/c2ccccc2C)c1 | 3.24% | 2.3% | 3.14% | -1.31% | -2.38% | 5.89% | 5.73% | 2.11% | 3.83% | 6.54% | 7.67% | 0.83% | 0.28% | 1.99% | 2.51% | 3.43% | 3.22% | 2.55% | 7.06% | 3.94%
3 | c1ccc(-c2n[nH]cc2-c2ccnc(-c3ccc(OCCn4ccnc4)cc3)c2)nc1 | -1.38% | -0.35% | 0.74% | 0.1% | -0.86% | -5.5% | -4.71% | -3.83% | -2.77% | -7.91% | -8.69% | 6.53% | -6.73% | -2.58% | -2.83% | -3.24% | 4.97% | 1.59% | 3.61% | -0.18%
